# Screening data from PubChem.
# Most compounds without a hit are left out; they make up all but 20% or so of the library.
# Pf growth 48h – Primary qHTS for delayed death inhibitors of the malarial parasite plastid, 48 hour incubation; 310,000 tested, 5.9% active; Potency, µM (top dose mostly 28.7 µM), for inactives: top-dose activity change, negative = inhibition, usual class: inhibitors; P. falciparum luciferase growth in erythrocytes, 48 h; further: potency means the concentration at half of the fitted maximal effect; on the % scale 0 is the no-effect control and ±100 the full control effect
#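 Compounds are pin-transferred into medium, infected erythrocytes (2% hematocrit, 0.1% parasitemia final) are added, and plates sit one parasite generation at 37 C in 5% CO2. Detection reagent is then added and luminescence measured.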
# Cycloheximide cs – Cycloheximide Counterscreen for Small Molecule Inhibitors of Shiga Toxin. cell reporter, cycloheximide protein synthesis inhibition counterscreen. 300,000 tested, 12% active. max response, %; in the data active means max response mostly above about 13%, no sharp cut-off; inactive means mostly below about 14%; further: read at 38.3 µM for the half of the compounds with a filed dose; 0% is about no effect
# Shiga inhibitor – A qHTS for Small Molecule Inhibitors of Shiga Toxin; Vero cells, Shiga toxin protein synthesis inhibition reporter; inhibition, % at 38.7 µM; 290,000 tested, 9.2% active; AID 2315, 2010; in the data active means inhibition mostly above about 28%, no sharp cut-off; inactive means mostly below about 43%; further: 0% is about no effect
# HCMV inh – qHTS Assay for inhibitors of the human cytomegalovirus (HCMV); 410,000 tested, 4.5% active; activity change, negative = inhibition, % at 57.5 µM; HFF cells, HCMV-luciferase reporter, 72 h; active compounds read low; in the data active means activity change below about -60%; inconclusive means no clear call, values can overlap the other calls; inactive means above about -39%; further: on the % scale 0 is the no-effect control and ±100 the full control effect
#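 Two-dose cell screen: HFF monolayers treated with compounds and infected with luciferase-expressing HCMV at 1 PFU/cell, 72 h at 37C, then lysed for luciferase measurement.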
# Pf growth 96h – Primary qHTS for delayed death inhibitors of the malarial parasite plastid, 96 hour incubation | P. falciparum luciferase reporter growth, 96 h | Potency, µM (titrated, usually from 28.7 µM), inactives show top-dose activity change, negative = inhibition, hits mostly inhibitors | 320,000 tested, 6.9% active; further: potency means the concentration at half of the fitted maximal effect; on the % scale 0 is the no-effect control and ±100 the full control effect
#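 Erythrocytes infected with luciferase-expressing P. falciparum were dispensed at 2% hematocrit and 0.05% parasitemia (final), then incubated with compounds 96 hours at 37 C in 5% CO2. Luminescence after detection reagent addition reported growth.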
# * hit, by the source's call; ? = inconclusive; . = no result shown; + = active, no number; [ ] = dose if it differs, or a comment. Unless noted, the call rests on the fitted dose curve; in most records, active means well fitted inhibition curve with a large enough effect; inconclusive means small, poorly fitted or top-dose-only effect, or another doubt; inactive means no such curve, though single readings can be large or run the other way.
SMILES,Pf growth 48h,Cycloheximide cs,Shiga inhibitor,HCMV inh,Pf growth 96h
Cc1ccc(Cn2c(C(=O)NCc3ccccc3Cl)cc3sccc32)cc1,.,.,.,-13.5,.
CCOc1ccc2c(c1)C(N(CCN1CCOCC1)C(=S)Nc1ccccc1OC)CC(C)(C)O2 (centres undefined),?,3.1,-4.8,-39.3,10.4µM*
CC(=O)Nc1ccc(C(=O)/C=C/c2ccco2)cc1,24.2%,-1.5,-7.2,35.9,33.0%
C/C(=N\NC(=O)c1cc2ccccc2cc1O)c1ccccn1,3.7µM*,24.7*,26.6,-98.5*,10.2%
CCC[C@H]1[C@@H](NS(=O)(=O)c2ccc([N+](=O)[O-])cc2)CC[C@@]23CCCN2C(=O)CCC[C@@H]13,.,.,.,-6.7,.
CC1=C(C(N)=O)C(c2cccc(C)c2)n2nc(-c3cccc(C)c3)nc2N1 (centres undefined),.,.,.,62.4,.
CCN1CCN(C(=O)c2cnn(-c3ccc(F)cc3F)c2C2CCN(C(=O)OC(C)(C)C)CC2)CC1,.,.,.,+,.
Cc1cc(C(=O)Nc2cccc3ccccc23)oc1C,.,.,.,-8.2,.
COc1ccccc1CNC(=O)COC(=O)CCC(=O)c1cccs1,28.4%,16.6,6.0,?,-12.2%
CCOC(=O)c1sc(NC(=O)c2ccc(Br)o2)cc1C,-2.7%,46.6*,124.5*,?,?
C/C(=N\NC(=O)c1ccc(F)cc1)c1ccccn1,?,62.2*,97.5*,-97.7*,27.9%
O=C(Nc1cccc(C(F)(F)F)c1)Nc1nnc([C@H]2C[C@H](O)[C@@H](CO)O2)s1,.,.,.,-36.1,.
Cc1ccc(C)c(-c2csc(-c3c(N)c(C(=O)c4ccc5c(c4)OCO5)n4ccccc34)n2)c1,.,13.4,17.1,21.3,.
O=C(/C=C/c1ccc(F)cc1)NNC(=O)CCN1CCN(Cc2ccccc2)CC1,-11.3%,-0.2,-2.7,-96.2*,6.3%
Nc1nc2ccc(-c3nc4ccccc4o3)cc2s1,246.0%,36.4*,13.2*,46.4,50.6%
O=C(OCCN1CCCCC1)c1cccc(Cl)c1,14.7%,-0.2,-16.9,-12.7,-10.4%
Cn1cnnc1Sc1nc2ccccc2nc1NS(=O)(=O)c1ccccc1,-2.0%,-3.7,28.3,-38.3,155.2%
Cc1cc(/C=N/n2cnnc2)c(C)n1-c1ccc(OCc2ccc(Cl)cc2)cc1,.,51.6*,92.5*,-91.5*,11.7µM*
COc1ccccc1C(=O)N/N=C(\C)CC(=O)Nc1ccccn1,21.7%,26.1*,68.5*,51.4,?
Cc1ccc2[nH]c(CSc3ccccc3)cc(=O)c2c1,?,19.7,23.9,?,13.1µM*
CC(C)c1ccc(NC(=O)C2CC3CCC2C3)cc1 (centres undefined),122.9%,53.4*,85.9*,78.1,-27.7%
COc1ccc(-c2noc(C3CCCN(C(=O)c4ccccc4)C3)n2)cc1 (centres undefined),122.0%,32.3*,43.3*,-7.5,-3.3%
COc1cc(S(=O)(=O)N(Cc2cccnc2)Cc2cccc(OC)c2OC)ccc1-n1cnnn1,?,-2.9,-2.3,0.0,?
C/C(Cc1ccccc1)=N\NC(=O)CNC(=O)Cc1ccccc1,54.4%,-1.2,-13.0,-3.1,0.0%
Cn1c2ccccc2c2cc(/C=N/NC(=O)c3ccc(O)cc3O)ccc21,-30.0%,31.6*,72.4*,.,36.6%
SMILES,Pf growth 48h,Cycloheximide cs,Shiga inhibitor,HCMV inh,Pf growth 96h
CC(=O)Nc1nnc(SCc2ccc(C(=O)Nc3ccccc3F)cc2)s1,?,17.4,31.3,-20.2,?
O=C(CCC1CCCN(C(=O)COc2ccccc2)C1)N1CCN(c2ccccn2)CC1 (centres undefined),10.4µM*,-0.2,-9.6,-25.7,0.5%
Cc1ccc(-c2cc(C(=O)Nc3cc(C)on3)c3ccccc3n2)c(C)c1,?,13.4,13.4,-33.2,?
CN(C)c1ccc(C(C(=O)NCC2CCCO2)N(C(=O)c2snc(C(N)=O)c2N)c2ccc3c(c2)OCO3)cc1 (centres undefined),?,-3.5,-0.8,?,?
O=C(NCCN1CCNC1=O)C1CCC(=O)N(Cc2cccc(C(F)(F)F)c2)C1 (centres undefined),22.7%,1.7,-6.2,?,?
CCOC(=O)C1CCCN(Cc2cc(=O)oc3cc(C)ccc23)C1 (centres undefined),10.0%,44.1*,68.9*,34.5,16.3%
O=C(COc1ccc2ccc(=O)oc2c1)c1ccccc1,20.1%,22.8*,31.3,44.3,45.7%
COc1ccc2c(c1)CC/C2=N\NC(=O)c1ccccc1,29.8%,63.8*,75.4*,-3.0,-0.3%
Cc1ccc(N(C)/N=C/c2ccc(Cl)cc2Cl)nn1,30.3%,16.3*,16.0,-67.5*,39.3%
COc1ccc(CC(=O)Nc2cccc(SC)c2)cc1,14.3%,16.6*,19.2,-12.0,-2.1%
O=C(NCc1cccnc1)c1c(O)c2cccc3c2n(c1=O)CCC3,?,1.4,-21.0,23.2,14.6%
